Laboratory results published in PubChem BioAssay AID2284148 (EPA ToxCast).
Active and inactive are the calls of the source. Rule for the calls: active = hit-call score of the fitted dose curve at least 0.9, where 1 is the maximum; inactive = score below 0.9.

molecular target: human Cholecystokinin Receptor CCK1 (CCKA) Agonism, CCKAR (gene 886) (UniProt P32238); assay: ERF_TW_GPCR_hCCKAR: Eurofins (ERF) G Protein-Coupled Receptor (GPCR) Radioligand Binding LeadHunter Assay for human Cholecystokinin Receptor CCK1 (CCKA) Agonism
Method: ERF_TW_GPCR_hCCKAR is a biochemical, single-readout assay that uses extracted gene-proteins in a cell-free assay. Measurements were taken 1 hour after chemical dosing in a 96-well plate. See CCK1 (CCKA) Human Cholecystokinin GPCR Binding (Antagonist Radioligand) Assay, Panlabs.ERF_TW_GPCR_hCCKAR is an assay component calculated from the ERF_TW_GPCR_hCCKAR assay. It is designed to measure radioligand binding using a type of binding reporter as detected by scintillation counting with radiometry technology.Data from the assay component ERF_TW_GPCR_hCCKAR was analyzed at the assay endpoint, ERF_TW_GPCR_hCCKAR, in the positive analysis fitting direction relative to DMSO as the negative control and baseline of activity. Using a type of binding reporter, loss-of-signal activity can be used to understand changes in binding as they relate to gene CCKAR. To generalize the intended target to other relatable targets, this assay endpoint is annotated to the gpcr intended target family, where the subfamily is cholecystokinin.
1321-N1 (human astrocytoma) stably transfected with a plasmid encoding the human recombinant CCK1 receptor are used to prepare membranes in modified HEPES buffer pH 7.4. A 5 ug aliquot of membrane is incubated with 0.11 nM [125I]CCK-8 for […] at 25C. […] Membranes are filtered and washed, the filters are then counted to determine [125I]CCK-8 specifically bound. […]

Sequence of human Cholecystokinin Receptor CCK1 (CCKA) Agonism, CCKAR (gene 886) (P32238 whole entry, looked up): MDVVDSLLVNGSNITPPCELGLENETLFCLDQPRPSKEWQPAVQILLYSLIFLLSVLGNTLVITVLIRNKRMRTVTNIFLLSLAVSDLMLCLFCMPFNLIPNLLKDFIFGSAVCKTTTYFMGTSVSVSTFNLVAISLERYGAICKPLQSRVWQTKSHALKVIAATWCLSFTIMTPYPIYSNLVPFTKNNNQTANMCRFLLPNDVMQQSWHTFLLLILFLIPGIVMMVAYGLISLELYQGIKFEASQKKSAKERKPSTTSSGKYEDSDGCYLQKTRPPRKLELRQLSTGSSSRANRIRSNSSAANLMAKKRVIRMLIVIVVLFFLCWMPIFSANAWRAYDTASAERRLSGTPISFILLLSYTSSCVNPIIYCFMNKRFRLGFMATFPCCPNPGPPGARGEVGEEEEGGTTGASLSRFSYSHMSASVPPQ

| Structure (SMILES) | outcome | AC50 |
| --- | --- | --- |
| CCCCC[C@H](O)CC(=O)CCc1ccc(O)c(OC)c1 | inactive | – |
| O=C(/C=C/c1ccc(O)cc1)CC(=O)/C=C/c1ccc(O)cc1 | – | 1.99 µM (active) |
